Bioassay records as filed in PubChem BioAssay.
ERK EGF inh = blocks ERK signaling stimulated by EGF. HEK293-V1b, EGF-stimulated phospho-ERK AlphaScreen. Potency, µM (titrated, usually from 11.5 µM), usual class: inhibitors. actives 0.41% (n = 130,000). AID 1454; active = well fitted inhibition curve with a large enough effect; note: nearly all actives have a fitted effect of over 55% in size
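Compounds are titrated over HEK293-V1b cells kept overnight in 1% FBS. After 30 min at 37C, EGF (25 nM final) triggers ERK phosphorylation for 5 min, measured by AlphaScreen in lysates.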
A number is an active result; 0 = inactive. The entries come from a sample that favours hits as a whole.

SMILES	ERK EGF inh
COc1cc(/C=N/O)ccc1OCc1ccc(Cl)cc1	0
C=CC(C1=CC(=O)C(OC)=C(OC)C1=O)c1ccccc1 (centres undefined)	0
Cc1ccc(/C=N/NC(=O)c2ccccc2OCc2cccc(Br)c2)o1	22µM
COC(=O)[C@@]1(Cc2ccccc2-c2ccco2)C=C[C@H](C)[C@@H](c2ccccc2)N1C(=O)C(F)(F)F	0
COc1cc2oc(-c3ccccc3)cc(=O)c2cc1OC	0
CC1=NN(c2ccccc2)C(=O)/C1=C/c1cccs1	0
COc1cc2c(cc1NC(=O)c1ccc(C)c([N+](=O)[O-])c1)oc1ccccc12	0
Cc1cc(O)cc(O)c1C(=O)OC1(C)C(=O)C=C2C=C(/C=C/CO)OC=C2C1=O (centres undefined)	0
COC(=O)c1sccc1NC(=O)Nc1cccc(C(C)=O)c1	0
O=C(O)C(O)C(O)(Cc1ccc(O)cc1)C(=O)O (centres undefined)	0
COc1ccc(Nc2c(C)cccc2C)cc1	0
COC(=O)N1CCC2(CC1)CN(c1ccc(-c3ccccc3)cc1)C2	0
Cc1nc(NC2CCCCC2)c2nc(-c3ccccc3)n(CCCN3CCOCC3)c2n1	0
CC(C)N=C(N)/N=C(\N)Nc1ccc(Cl)cc1	0
COc1ccc(Nc2ccncc2[N+](=O)[O-])cc1	0
Cc1cc2c3c(cccc3n1)C(=O)c1ccccc1-2	0
COc1ccccc1/C=C/C(=O)N1CCCC1	0
N#CC(Cc1ccc(O)c(O)c1)C(=O)N1CCc2ccccc21 (centres undefined)	0
CCc1ccc(NC(=O)C2(C)Cc3ccccc3C(=O)O2)cc1 (centres undefined)	22.4µM
COc1ccc2c(c1)O[C@@H](c1ccc3c(c1)OCO3)[C@H](OC(=O)NCc1ccc3c(c1)OCO3)C2=O	0
CC(C)[C@@H](CC(=O)N[C@@H]1CCCC[C@H]1C(=O)N[C@H](CC(=O)N[C@@H](CCC(=O)O)CC(=O)O)Cc1ccccc1)NC(=O)C[C@H](Cc1ccccc1)NC(=O)[C@@H]1CNCC[C@H]1N	0
O=C(O)CN1C(=O)/C(=C/C=C/c2ccccc2)SC1=S	0
CC(=O)Oc1ccc(/C=C/C(=O)CC2OC(Oc3cc(OC(C)=O)c4c(c3)O[C@@H](c3ccc(OC(C)=O)cc3)CC4=O)C(OC(C)=O)C(OC(C)=O)C2OC(C)=O)cc1 (some centres undefined)	0
C=C1CCC2C(CC2(C)C)C(=C)CC/C1=N/O (centres undefined)	0
CC1=NN(c2ccccc2)C(=O)/C1=C\c1ccc(Br)s1	28.2µM
SMILES	ERK EGF inh
CC(=O)c1cccc(NC(=O)c2csc3c2CCCCC3)c1	0
O=C(O)c1ccc2cc(-c3ccc(O)c(C45CC6CC(CC(C6)C4)C5)c3)ccc2c1	25µM
O=C(NC1=NCCS1)c1ccc(Cl)c(S(=O)(=O)N2CCc3ccccc32)c1	0
CCNc1c([N+](=O)[O-])c(=O)oc2ccccc12	0
CN1/C(=C\C=N\O)C(C)(C)c2ccccc21	0
O=C(O)c1cn(C2CC2)c2cc(N3CCNCC3)c(F)cc2c1=O	0
C(=N\N1CCN(Cc2ccccc2)CC1)/c1cccnc1	0
Cc1c2cc(O)c(=O)cc-2oc2cc(O)c(O)cc12	0
O=S(=O)(NC1c2cccc3cccc(c23)C1N1CCNCC1)c1ccc(Cl)cc1 (centres undefined)	0
Oc1[nH]c2ccccc2c1N=Nc1ccccc1	0
CCN1/C(=C/c2cc[n+](CCCS(=O)(=O)[O-])c3ccccc23)Sc2ccccc21	0
CCCCC1=CC2=C(c3ccco3)C(=O)C(C)(OC(=O)c3ccc(OC)cc3)C(=O)C2=CO1 (centres undefined)	0
O=C(/C=C/c1ccncc1)c1cc(Cl)ccc1O	0
Cc1csc2c(N3CCN(C(=S)Nc4ccc(C(F)(F)F)cc4)CC3)ncnc12	0
O=C(O)Cc1sc(-c2ccccc2Cl)nc1-c1ccccc1	0
CCN1C(=O)/C(=C\C=C2/C=CC=CN2CC)SC1=S	25µM
COc1ccccc1/C=C/C(C)=O	0
Cn1cccc1C(=O)N1CCC[C@@]2(CCN(C(=O)Nc3cccc(F)c3)C2)C1	0
O=C(NCCO)c1cccc2c1-c1ccccc1C2=O	0
CC1(C)C(=O)Nc2ccccc2N1C(=O)CSc1nc(-c2ccccc2)cs1	0
Cc1ccc2c(c1)-c1c(ssc1=S)C(C)(C)N2C(=O)c1ccco1	12.6µM
Cc1ccc(CNCCNCCO)s1	0
N#C/C(=N\Nc1ccccc1[N+](=O)[O-])C(=N)N1CCCCC1	0
Cc1cccc(Nc2nc(NCc3ccco3)c3ccccc3n2)c1	28.2µM
CC(=O)Nc1cccc(-c2csc(NCc3ccccc3)n2)c1	0
SMILES	ERK EGF inh
COC(=O)NC(c1ccccc1)C1(C(=O)OC)C(=O)Cc2ccccc21 (centres undefined)	0
O=C(Nc1ccc(Nc2ccccc2)cc1)Nc1ccccc1Cl	28.2µM
NNc1nc(-c2ccccc2)c2ccccc2n1	0
O=C(NC1CCCC1)O[C@@H]1C(=O)c2cc(Br)ccc2O[C@H]1c1ccc2c(c1)OCO2	0
COC(=O)CC1c2ccccc2C(Cc2ccc3c(c2)OCO3)=C(C)N1C(=O)OC (centres undefined)	0
CC(C)COC[C@H](CN(Cc1ccccc1)c1ccccc1)N1CCCC1	0
CCCCC/C=C\C/C=C\C/C=C\C/C=C\CCCCCC(=O)NCCCC(=O)O	0
C[C@@H]1CC[C@@]2(OC1)OC1CC3C4CC=C5CC(O)CCC5(C)C4CCC3(C)C1[C@@H]2C (some centres undefined)	0
CN1CCC2(CCN3CCc4c(oc5ccccc45)C3C2)N(C)C1=O (centres undefined)	0
C=CC[n+]1ccc(/C=C2\C=Cc3cc(C)ccc3N2CC)c2ccccc21	14.1µM
CC1(C)CC[C@]2(C(=O)O)CC[C@]3(C)C(=CCC4[C@@]5(C)CC[C@H](O)C(C)(C)[C@@H]5CC[C@]43C)C2C1 (some centres undefined)	0
Cc1ccc(C(=O)c2cc3ccccc3o2)cc1[N+](=O)[O-]	22.4µM
c1ccc2c3c([nH]c2c1)[C@@H]1[C@H]2CC[C@H]([C@H]4CCCN[C@H]42)N1CC3	0
CO[C@H]1C=CO[C@@]2(C)Oc3c(C)c(O)c4c(O)c(c(C=NN5CCN(C6CCCC6)CC5)c(O)c4c3C2=O)NC(=O)C(C)=CC=C[C@H](C)[C@H](O)[C@@H](C)[C@@H](O)[C@@H](C)[C@H](OC(C)=O)[C@@H]1C	8.91µM
Cc1csc2c(N3CCN(C(=O)c4ccc(C(C)(C)C)cc4)CC3)ncnc12	28.2µM
CC(=O)Nc1ccc(-c2csc(Nc3ccc(Cl)cn3)n2)cc1	0
O=C1c2ccccc2C(=O)c2c(NCCCN(CCO)CCO)cccc21	28.2µM
